About 83,000 compounds went through this panel and 20% of them were active in at least one assay; those are over-represented in the sample as a whole.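 Negative percent growth values reflect cell death: -40 means 40% of the cells present at the start died, and -100 means all died.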 Calls of active or inactive are those of the source. Rule for the calls: active = growth percent below 10; inactive = the rest.
Tests used:
Test in all cases: NCI-60 one-dose screen, 48 h (100 = growth as untreated, 0 = no growth, -100 = all killed)
NCI-H23 lung = settings: 10 µM unless noted
NCI-H226 lung = settings: 10 µM unless noted
NCI-H322M lung = settings: 10 µM unless noted
HOP-62 NSCLC = settings: 10 µM unless noted
HOP-92 NSCLC = settings: 10 µM
NCI-H522 lung = settings: 10 µM
A549/ATCC NSCLC = settings: 10 µM unless noted
786-0 renal = settings: 10 µM unless noted
NCI-H460 lung = settings: 10 µM unless noted
COLO 205 colon = settings: 10 µM unless noted

Measured: growth

COc1ccccc1C(=O)Nc1cccc(-c2cc(=O)c3c(OC)c(OC)c(OC)cc3o2)c1
active: HOP-92 NSCLC -0.39%
inactive: NCI-H23 lung 62.4% | NCI-H226 lung 58.4% | NCI-H322M lung 43.6% | HOP-62 NSCLC 57.8% | NCI-H522 lung 44.3% | A549/ATCC NSCLC 48.2% | 786-0 renal 45.3%

O=C(CN1CCN(c2cccc(Cl)c2)CC1)N1CCN(c2nnc(-c3ccc(Cl)cc3)c(-c3ccc(Cl)cc3)n2)CC1
inactive: NCI-H23 lung 87.7% | NCI-H226 lung 76.7% | NCI-H322M lung 77.8% | HOP-62 NSCLC 116% | NCI-H460 lung 76.5% | 786-0 renal 91.2% | COLO 205 colon 82.8%

Cc1ncc(C(=O)Nc2ccc(CN3CCN(C)CC3)c(C(F)(F)F)c2)cc1C#Cc1c(N)ncc2ccc(F)cc12
active: NCI-H23 lung -79.4% | NCI-H322M lung -89.7% | HOP-92 NSCLC -29.9% | A549/ATCC NSCLC -69.9% | 786-0 renal -70.5%
inactive: NCI-H226 lung 19.5% | HOP-62 NSCLC 15.9% | NCI-H522 lung 37.3%

Cc1ncc(C(=O)Nc2ccc(CN3CCN(C)CC3)c(C(F)(F)F)c2)cc1C#Cc1c(N)ncc2ccccc12
active: NCI-H23 lung -73.1% | NCI-H226 lung -79.1% | NCI-H322M lung -99% | HOP-62 NSCLC -97.2% | HOP-92 NSCLC -37.9% | NCI-H522 lung -85.7% | A549/ATCC NSCLC -96.6% | 786-0 renal -91.8%

Cc1ccc(C(=O)Nc2ccc(CN3CCN(C)CC3)c(C(F)(F)F)c2)cc1C#Cc1cnc(N)c2ccc(F)cc12
active: NCI-H23 lung -77.3% | NCI-H226 lung -45.5% | NCI-H322M lung -99.3% | HOP-62 NSCLC -68.8% | HOP-92 NSCLC -90.3% | NCI-H522 lung -75.1% | A549/ATCC NSCLC -87.5% | 786-0 renal -85.3%

O=C(Nc1cccc(Cn2c(=O)[nH]c3ccc(Oc4ncccn4)cc3c2=O)c1)c1cccc(F)c1
inactive: NCI-H23 lung 82.2% | NCI-H226 lung 74.1% | NCI-H322M lung 86.4% | HOP-62 NSCLC 79% | HOP-92 NSCLC 60.9% | NCI-H522 lung 60.9% | A549/ATCC NSCLC 70.2% | 786-0 renal 65.6%

COc1ccc(Oc2[nH]n(C3=Nc4ccccc4Sc4ccccc43)c(=O)c2C#N)cc1
inactive: NCI-H23 lung 95.7% | NCI-H226 lung 100% | NCI-H322M lung 125% | HOP-62 NSCLC 92.1% | HOP-92 NSCLC 74.2% | NCI-H522 lung 74.9% | A549/ATCC NSCLC 98.4% | 786-0 renal 104% | COLO 205 colon 111%

CC1=C(C)C[C@]2(C(=O)O[C@H]3CCCC[C@@H]32)[S@](=O)C1
inactive: NCI-H23 lung 97.9% | NCI-H226 lung 109% | NCI-H322M lung 106% | HOP-62 NSCLC 106% | HOP-92 NSCLC 105% | NCI-H522 lung 82.9% | A549/ATCC NSCLC 96.5% | 786-0 renal 102% | COLO 205 colon 108%

O=C(Nc1cccc(Cn2c(=O)[nH]c3ccc(Oc4ncccn4)cc3c2=O)c1)c1ccc(Cl)cc1
inactive: NCI-H23 lung 46.9% | NCI-H226 lung 34.6% | NCI-H322M lung 61.5% | HOP-62 NSCLC 55.2% | HOP-92 NSCLC 52.8% | NCI-H522 lung 50.5% | A549/ATCC NSCLC 46.9% | 786-0 renal 70.5%

COc1cc(/C=C/C(=O)/C=C(/C=C/c2ccc(OC(C)=O)c(OC)c2)OB(F)F)ccc1OC(C)=O
inactive: NCI-H23 lung 61.5% | NCI-H226 lung 87.1% | NCI-H322M lung 99.6% | HOP-62 NSCLC 103% | HOP-92 NSCLC 62.5% | NCI-H522 lung 16.8% | A549/ATCC NSCLC 82.7% | 786-0 renal 80.7% | COLO 205 colon 71.2%

CCCCCCNc1nc(N2CCOCC2)c2[nH]c(NCCCCCC)nc2n1
active: NCI-H23 lung -94.5% | NCI-H226 lung -82.9% | NCI-H322M lung -46.7% | HOP-62 NSCLC -95.9% | HOP-92 NSCLC -77.7% | NCI-H522 lung -79.8% | A549/ATCC NSCLC -90.1% | 786-0 renal -100% | COLO 205 colon -64.8%

CCCCCCCCCCN1CC2CCCCC2C1 (centres undefined)
inactive: NCI-H23 lung 82.2% | NCI-H226 lung 76% | NCI-H322M lung 99.7% | HOP-62 NSCLC 69.4% | HOP-92 NSCLC 56.4% | NCI-H522 lung 67.1% | A549/ATCC NSCLC 97.3% | 786-0 renal 86.6% | COLO 205 colon 61%

O=C(C(=O)N1CCOCC1)c1ccc(O[C@H]2O[C@H](CO)[C@@H](O)[C@H](O)[C@@H]2O)cc1
inactive: NCI-H23 lung 99.9% | NCI-H226 lung 95.8% | NCI-H322M lung 91.7% | HOP-62 NSCLC 111% | HOP-92 NSCLC 102% | NCI-H522 lung 93.9% | A549/ATCC NSCLC 106% | 786-0 renal 97.1% | COLO 205 colon 119%

O=C1C(Cl)=C(Nc2ccc(Nc3ccccc3)c(NC3=C(Cl)C(=O)c4ccccc4C3=O)c2)C(=O)c2ccccc21
inactive: NCI-H23 lung 88.4% | NCI-H226 lung 98.8% | NCI-H322M lung 57.3% | HOP-62 NSCLC 59.8% | HOP-92 NSCLC 45.3% | NCI-H522 lung 14.9% | A549/ATCC NSCLC 92.7% | 786-0 renal 78.3%
active: COLO 205 colon -15.6%

O=C(NCCCl)Nc1nccnc1OCc1ccc(F)cc1
inactive: NCI-H23 lung 97.2% | NCI-H226 lung 100% | NCI-H322M lung 104% | HOP-62 NSCLC 91.4% | HOP-92 NSCLC 79.4% | NCI-H522 lung 77.6% | A549/ATCC NSCLC 102% | 786-0 renal 89%

CCN(CCO)CCNc1ccc(C)c2sc3cc(OC)ccc3c(=O)c12
inactive: NCI-H23 lung 79.6% | NCI-H226 lung 73.5% | NCI-H322M lung 76.1% | HOP-62 NSCLC 62% | HOP-92 NSCLC 55.8% | NCI-H522 lung 62.6% | A549/ATCC NSCLC 59.4% | 786-0 renal 66.6% | COLO 205 colon 48.9%

N#Cc1ccc(NC2c3ccccc3CC2O)cc1 (centres undefined)
inactive: NCI-H23 lung 101% | NCI-H226 lung 102% | NCI-H322M lung 114% | HOP-62 NSCLC 105% | HOP-92 NSCLC 85% | NCI-H522 lung 104% | A549/ATCC NSCLC 106% | 786-0 renal 108% | COLO 205 colon 108%

COc1ccc(-c2nc(SCC(C)C)nc(Nc3ccc(C)cc3)c2C#N)cc1
inactive: NCI-H23 lung 73.9% | NCI-H226 lung 65.6% | NCI-H322M lung 52.9% | HOP-62 NSCLC 88.5% | HOP-92 NSCLC 73.9% | NCI-H522 lung 81.4% | A549/ATCC NSCLC 52.6% | 786-0 renal 24.4% | COLO 205 colon 46.6%

CCCCCCNC(=O)Oc1ccc(/C(=C(/C)Cc2ccc(OC)cc2)c2ccc(OCCN(C)C)cc2)cc1
active: COLO 205 colon -60.4%
inactive: NCI-H23 lung 82.5% | NCI-H226 lung 85.7% | NCI-H322M lung 86.5% | HOP-62 NSCLC 74.6% | HOP-92 NSCLC 46% | NCI-H522 lung 60% | A549/ATCC NSCLC 54% | 786-0 renal 59.4%

CC(=O)C(CO)C(=O)Nc1ccccc1 (centres undefined)
inactive: NCI-H23 lung 103% | NCI-H226 lung 96.9% | NCI-H322M lung 85.9% | HOP-62 NSCLC 93.3% | HOP-92 NSCLC 96.6% | NCI-H522 lung 82.3% | A549/ATCC NSCLC 93.6% | 786-0 renal 96.8% | COLO 205 colon 99.5%

CC(C)(C)OC(=O)N1C/C(=C\c2ccccc2)C(=O)/C(=C/c2ccccc2)C1
inactive: NCI-H23 lung 103% | NCI-H226 lung 81.6% | NCI-H322M lung 92.6% | HOP-62 NSCLC 96.4% | HOP-92 NSCLC 69.4% | NCI-H522 lung 72% | A549/ATCC NSCLC 92.7% | 786-0 renal 81.6%

COc1cccc(CNC(=O)c2cccc(C3CC(=O)c4c(cc(OC)c(OC)c4OC)O3)c2)c1 (centres undefined)
inactive: NCI-H23 lung 99.1% | NCI-H226 lung 78.2% | NCI-H322M lung 86.6% | HOP-62 NSCLC 66.7% | HOP-92 NSCLC 19.8% | NCI-H522 lung 24.9% | A549/ATCC NSCLC 80.8% | 786-0 renal 24.8%

CN1CCN(Cc2ccc(NC(=O)c3cncc(C#Cc4c(N)ncc5ccc(F)cc45)c3)cc2C(F)(F)F)CC1
active: NCI-H226 lung 8.85% | HOP-92 NSCLC -22.7% | 786-0 renal -71.9%
inactive: NCI-H23 lung 30.6% | NCI-H322M lung 27.7% | HOP-62 NSCLC 22.1% | NCI-H522 lung 49.7% | A549/ATCC NSCLC 26.5%

O=C(O)c1ccc(Br)nc1
inactive: NCI-H23 lung 102% | NCI-H226 lung 98.4% | NCI-H322M lung 101% | HOP-62 NSCLC 91.6% | HOP-92 NSCLC 94.6% | NCI-H522 lung 87.8% | A549/ATCC NSCLC 89.6% | 786-0 renal 100% | COLO 205 colon 105%

C/C=C(/C)C(=O)OC1C=C(CO)C(=O)C(OC(=O)C(C)(O)C(C)Cl)C1C(C)C (centres undefined)
active: NCI-H23 lung -50.1% | NCI-H226 lung -19.4% | NCI-H322M lung -10.6% | HOP-62 NSCLC -1.29% | HOP-92 NSCLC -50.2% | NCI-H522 lung -34.4% | A549/ATCC NSCLC -18% | 786-0 renal -72.1%

N#CC1=C(N2CCOCC2)NC2c3ccccc3Sc3ccccc3N2C1=N (centres undefined)
inactive: NCI-H23 lung 99% | NCI-H226 lung 94.5% | NCI-H322M lung 117% | HOP-62 NSCLC 78.3% | HOP-92 NSCLC 84.5% | NCI-H522 lung 83.6% | A549/ATCC NSCLC 103% | 786-0 renal 104% | COLO 205 colon 96.8%

COc1cc2oc(-c3ccc(NC(=O)c4ccccc4)cc3)cc(=O)c2c(OC)c1OC
inactive: NCI-H23 lung 82.4% | NCI-H226 lung 85.4% | NCI-H322M lung 69.4% | HOP-62 NSCLC 90.3% | HOP-92 NSCLC 69.2% | NCI-H522 lung 70.2% | A549/ATCC NSCLC 80.3% | 786-0 renal 90.4%

Cc1ccc(S(=O)(=O)Nc2cccc(Cn3c(=O)[nH]c4ccc(Oc5ncccn5)cc4c3=O)c2)cc1
inactive: NCI-H23 lung 85.4% | NCI-H226 lung 86.1% | NCI-H322M lung 79.9% | HOP-62 NSCLC 72.2% | HOP-92 NSCLC 62.9% | NCI-H522 lung 33.6% | A549/ATCC NSCLC 90.7% | 786-0 renal 95.9%

Nc1ccc(N=Nc2ccccc2)c2cc(S(=O)(=O)O)ccc12
inactive: NCI-H23 lung 91.4% | NCI-H226 lung 103% | NCI-H322M lung 104% | HOP-62 NSCLC 92.4% | HOP-92 NSCLC 94.5% | NCI-H522 lung 88.5% | A549/ATCC NSCLC 99.3% | 786-0 renal 104% | COLO 205 colon 116%

CCCNC(=O)Oc1ccc(/C(=C(/C)Cc2ccc(OC)cc2)c2ccc(OCCN3CCCCC3)cc2)cc1
inactive: NCI-H23 lung 90.8% | NCI-H226 lung 95.1% | NCI-H322M lung 81.5% | HOP-62 NSCLC 84.9% | HOP-92 NSCLC 61% | NCI-H522 lung 84.8% | A549/ATCC NSCLC 84.4% | 786-0 renal 81.8%

Reference: PubChem BioAssay (NCI)
